In the library only some 2.3% were active in any assay of this set; here they are far more common.
ADAM17 inh = inhibitors of human ADAM17; recombinant ADAM17, EDANS/DABCYL FRET peptide cleavage; actives 0.83% (n = 370,000); inhibition, % at 6.95 µM; AID 720648; P78536;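 active = inhibition above the mean of compounds lying between control limits plus 3 SD, set per campaign, cut at about 8.5% in these data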;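 also: 0% = DMSO-only wells as the low control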
V-ATPase pHluor = alters yeast V-ATPase proton transport; actives 0.37% (n = 350,000); S. cerevisiae, pHLuorin cytosolic pH fluorescence; response, % at 10 µM; in the data active = response mostly above about 7.3%, no sharp cut-off; inactive = mostly below about 5.4%; also: actives read high
ADAM10 inh = ADAM10 inhibition, QFRET primary screen; O14672; recombinant ADAM10, EDANS/DABCYL FRET peptide cleavage, 3 h; inhibition, % at 7 µM; actives 0.62% (n = 370,000);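 active = inhibition above a per-campaign cutoff equal to the mean of compounds falling between control-based bounds plus 3 SD, cut at about 20% in these data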;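 also: 0% = DMSO wells while the 100% control is not disclosed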
KLK7 zymogen act = proKLK7 (human) activation, primary screen. actives 0.9% (n = 370,000). P49862. activation, % at 7 µM. AID 652039. purified proKLK7, EDANS-DABCYL substrate fluorescence; 100% is mature enzyme control, 0% vehicle;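 active = activation above the mean of all tested compounds plus 3 SD, computed per campaign excluding outliers beyond control limits, cut at about 13% in these data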
Target sequence (P49862 whole entry, looked up): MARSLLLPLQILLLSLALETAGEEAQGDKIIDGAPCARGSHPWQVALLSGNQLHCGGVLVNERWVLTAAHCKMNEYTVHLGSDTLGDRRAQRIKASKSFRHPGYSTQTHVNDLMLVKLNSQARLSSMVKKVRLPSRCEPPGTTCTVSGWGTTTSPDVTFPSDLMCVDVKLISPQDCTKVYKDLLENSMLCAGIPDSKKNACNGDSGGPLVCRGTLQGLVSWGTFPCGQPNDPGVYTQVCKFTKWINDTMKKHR
V-ATPase pH SP = yeast V-ATPase proton transport regulation. actives 2% (n = 980). S. cerevisiae pHLuorin cytosolic pH. shares compounds with V-ATPase pHluor. response, % at 10 µM; in the data active = response above about 24%;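 also: plate controls were vehicle wells for no effect and positive control wells for full effect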
* hit, by the source's call; i = inactive; x = no result given.

SMILES	ADAM17 inh	V-ATPase pHluor	ADAM10 inh	KLK7 zymogen act	V-ATPase pH SP
COC(=O)c1cnc(SCc2ccc(Cl)cc2)n1C	1.1	6.3*	0.8	0.3	1.5
COc1ccc(/C=C2\Oc3cc(OCC(N)=O)ccc3C2=O)cc1OC	-8.5	-1.1	-5.0	-17.7	x
Cc1ccc(/C=N/NC(=O)Nc2ccccc2)o1	0.1	37.8*	7.4	0.0	1.3
Cc1c(OC(C)C(=O)NCC(O)c2ccccc2)ccc2c3c(c(=O)oc12)CCCC3 (stereo unspecified)	-89.0	10.2*	-253.7	-1.1	2.2
Nc1cccc(P(=O)(c2ccccc2)c2ccccc2)c1	0.0	9.6*	-4.5	0.1	0.6
Cc1cccc(S(=O)(=O)N(C)C[C@H]2OCc3cn(nn3)CCCC(=O)N([C@H](C)CO)C[C@@H]2C)c1	-1.3	4.9*	-5.8	-0.9	0.6
COCCCn1c(C(=O)Nc2ccc3c(c2)OCO3)cc2c(=O)n3ccccc3nc21	-2.8	2.1	-10.9	0.3	x
CS(=O)(=O)N1Cc2ccccc2CC1C(=O)OCC(=O)NCCc1ccc(S(N)(=O)=O)cc1 (stereo unspecified)	-1.5	12.4*	-2.0	0.0	1.1
Cc1ccccc1S(=O)(=O)Cc1ccc(C(=O)NCCCN2CCN(C)CC2)o1	-3.9	7.6*	-5.1	-0.1	1.4
COc1ccc(C2Nc3ccccc3C(=O)N2Cc2ccccc2)cc1 (stereo unspecified)	-301.8	-3.4	i	-33.5	x
O=C(CCN1C(=O)/C(=C\c2cccs2)SC1=S)Nc1ccccn1	3.5	6.2*	-5.9	-0.8	-2.9
Cc1nnc(N/N=C/c2cc([N+](=O)[O-])c(N3CCC(C)CC3)cc2N2CCC(C)CC2)n1N	1.7	2.0	7.1	-0.7	x
Clc1ccc2nc(CSc3nnc(-c4c[nH]c5ccccc45)o3)cn2c1	-7.9	-108.5	-5.8	0.6	x
COc1ccc(CNC(=S)NCc2ccc(OC)cc2)cc1	-1.2	7.1*	-2.9	0.6	-1.1
COC(=O)[C@]12CCCCC=C1N(Cc1ccc(OC)cc1)C(=O)[C@@H]2CC(=O)NCCCN1CCCC1=O	-4.5	x	-0.4	0.7	x
Cc1ccc(S(=O)(=O)Nc2ccc(C(=O)Nc3ccncc3)cc2)cc1	-4.0	-1.4	-3.6	-0.5	x
Cc1ccc(CN2CCNC(=O)C2CC(=O)N(C)CCc2ccccc2)cc1 (stereo unspecified)	-3.7	11.1*	-7.1	1.4	1.1
CCCc1cc(=O)oc2cc(OCC(=O)N3CCOCC3)c(Cl)cc12	-4.1	-4.7	-10.0	-0.1	x
CCNc1sc(C(=O)c2cccs2)c(N)c1C#N	-3.6	0.1	5.1	0.0	x
Cc1ccc(C)c(OCc2ccc(C(=O)Nc3ccc([N+](=O)[O-])cn3)o2)c1	-4.1	9.9*	-6.9	0.0	4.5
CCC(=O)Nc1ccc2c(c1)C(=O)N(C)[C@@H]1CC[C@@H](CC(=O)NCc3ccc(OC)cc3)O[C@H]1CO2	-5.0	x	-12.3	0.2	x
COC(=O)CN1CCN(C(=O)c2csc3ccccc23)CC1	-0.3	x	-2.3	0.6	x
CCCC[C@H]1C2CC(OC(=O)Nc3ccc(F)cc3)C(C2)[C@H]2CCCCN21 (stereo partly specified)	-13.1	x	-9.2	0.4	x
Cc1csc(NC(=O)CSc2nncn2C)n1	-0.8	12.9*	11.7	0.3	-2.4
CC(C)C[C@H](NC(=O)OC(C)(C)C)C(=O)N[C@@H](CO)[C@H](O)[C@@H]1C[C@@H]1C(=O)NC1CCCCC1	-3.1	25.8*	-6.0	-1.1	1.6
SMILES	ADAM17 inh	V-ATPase pHluor	ADAM10 inh	KLK7 zymogen act	V-ATPase pH SP
Cc1onc(C(=O)N2CCN(C(c3ccccc3)c3ccccc3)CC2)c1Br	4.3	x	13.6	x	x
CCOC(=O)[C@@]12CCC3=C1N(CCC3)C(=O)[C@H](CC(=O)NCc1ccc(OC)c(OC)c1)C2	-9.7	x	-23.1	0.0	x
O=C(c1cc(Cl)nc2ccccc12)N1CCN(S(=O)(=O)c2ccccc2[N+](=O)[O-])CC1	-2.4	14.5*	-4.8	0.1	1.5
C/C(=N\O)C(C)(C)Nc1cccc(Br)c1	-2.8	15.6*	-6.2	0.6	3.9
CCCCCCCOC(=O)C[N+](C)(C)CCOC1CC2CCC1(C)C2(C)C (stereo unspecified)	3.6	-0.9	5.5	-0.5	x
CCCCCCOC(=O)C[N+](C)(C)CCOC1CC2CCC1(C)C2(C)C (stereo unspecified)	-6.0	11.9*	-4.5	0.3	0.7
O=C1C=C(c2ccc(C(=O)O)cc2)C[C@@H](c2ccc(F)cc2)C1	-3.3	9.7*	-3.0	-0.5	-1.0
O=C(Sc1nnc(-c2ccccc2)o1)N1c2ccccc2Sc2ccccc21	-2.5	-1.4	2.9	-0.2	-2.4
C[C@H](O)[C@@H]1C(=O)N2CCc3c([nH]c4cccc(-c5ccccc5)c34)[C@@H]2C[C@@H]1N(C)C(=O)Nc1ccccc1	-55.8	x	-210.3	-7.1	x
